Source: PubChem BioAssay (NCI)
About 79,000 compounds went through this panel and 15% of them were active in at least one assay; those are over-represented in the sample as a whole. The source made the active and inactive calls. Rule as the data show it: active = growth inhibition above about 70%; inactive = the rest.

Key:
[1] = NCI Yeast Anticancer Drug Screen. Data for the rad50 strain (AID 155);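 also: 0% = growth of vehicle-only cultures of the same strain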; conditions: S. cerevisiae rad50 strain growth inhibition; at 50.0 µM; stronger effect = higher value
Outline: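 Cells are treated with compound, grown, and their growth is then scored against vehicle-only cultures of the same repair-deficient yeast strain.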

[2] = NCI Yeast Anticancer Drug Screen. Data for the mec2-1 strain (AID 157); conditions: S. cerevisiae mec2-1 strain, at 50.0 µM, stronger effect = higher value
Outline: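 Using mec2-1 yeast: add compound, measure growth, express inhibition versus vehicle-treated cultures.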

[3] = NCI Yeast Anticancer Drug Screen. Data for the sgs1 mgt1 strain (AID 161);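 also: 0% = growth of cultures given vehicle only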; conditions: S. cerevisiae sgs1 mgt1 strain, at 50.0 µM, stronger effect = higher value
Outline: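 Growth of a repair-deficient yeast mutant was monitored after compound treatment and expressed as inhibition relative to vehicle-treated cultures.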

[4] = NCI Yeast Anticancer Drug Screen. Data for the cln2 rad14 strain (AID 165);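 also: 0% = growth equal to vehicle treated cultures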; conditions: S. cerevisiae cln2 rad14 strain, at 50.0 µM, stronger effect = higher value
Outline: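 Yeast strain cln2 rad14, bearing defects in cell cycle control and DNA repair, serves as the test system; values reflect growth inhibition compared with vehicle.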

[5] = NCI Yeast Anticancer Drug Screen. Data for the bub3 strain (AID 167); conditions: S. cerevisiae bub3 mutant strain, at 50.0 µM, stronger effect = higher value
Outline: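 Part of a panel of yeast mutants defective in DNA damage repair or cell cycle regulation. Each strain is grown with compound, and inhibition is calculated relative to solvent-treated cultures.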

[6] = NCI Yeast Anticancer Drug Screen. Data for the mlh1 rad18 strain (AID 175); conditions: S. cerevisiae mlh1 rad18 strain growth inhibition; at 50.0 µM; stronger effect = higher value
Outline: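 Steps: expose repair-defective yeast to compound; measure growth; express inhibition against vehicle-treated controls.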

Measured: growth inhibition

Cc1nc(C(F)(F)F)cc(=O)[nH]1
inactive: [1] 7.4% | [2] -3.6% | [3] 15.7% | [4] -1.25% | [5] -5.4% | [6] 51%

C=CCCCCCCCCC(=O)Nc1cc(Cl)ccc1C
inactive: [1] -0.25% | [2] -5% | [3] -10.4% | [4] -22.9% | [5] -10.8% | [6] -2.7%

O=c1[nH]c2cc([N+](=O)[O-])ccc2c2ccc(Cl)cc12
inactive: [1] 57.4% | [2] 0% | [3] 4.85% | [4] 2.75% | [5] 6.5% | [6] 27.6%

OCC(O)C(O)C(O)C(c1ccc(Cl)cc1)c1ccc(Cl)cc1 (configuration not stated)
inactive: [1] -16.4% | [2] 0.65% | [3] -23% | [4] 5.35% | [5] 2.25% | [6] 35%

O=C(O)c1cc(=O)c2cc(Cl)ccc2[nH]1
inactive: [1] -15.5% | [2] -12.2% | [3] -17.1% | [4] -19% | [5] -9.9% | [6] -1.55%

O=C(Nc1cccc2ccccc12)Oc1cccc2cccnc12
active: [1] 98% | [2] 96.9% | [3] 97.5% | [4] 94% | [5] 98.5% | [6] 98%

O=c1[nH]c(-c2ccc(-c3nc4cc([N+](=O)[O-])ccc4c(=O)[nH]3)cc2)nc2cc([N+](=O)[O-])ccc12
inactive: [1] -33% | [2] -13.8% | [3] -26.7% | [4] -6.9% | [5] -24.5% | [6] -13.3%

S=C(NCc1cccnc1)Nc1ccc(Cl)c(Cl)c1
inactive: [1] 26.8% | [2] 13.3% | [3] 27.9% | [4] 5.85% | [5] 27.6% | [6] 13.7%

CC1(C)CC(=O)C(C(CCC2CCCCC2=O)C2C(=O)CC(C)(C)CC2=O)C(=O)C1 (configuration not stated)
inactive: [1] 38.5% | [2] 7.95% | [3] 10% | [4] 1.95% | [5] 9.35% | [6] 19.6%

CC(=O)CC(C)(C)NC(=S)Nc1ccc(C)cc1
inactive: [1] 22.6% | [2] 46.1% | [3] 15.3% | [4] -10.7% | [6] 42.3%
active: [5] 99.2%

Cc1cc(=O)oc2c(C(=O)/C=C/N(C)C)c(O)ccc12
inactive: [1] -29.9% | [2] 4.1% | [3] 7.85% | [4] 0.25% | [5] 9.95% | [6] 7.7%

COc1ccc(N2C(=O)CC(c3cc(OC)c(OC)c(OC)c3)CC2=O)cc1
inactive: [1] -3.7% | [2] -20.5% | [3] 10.4% | [4] 3.1% | [5] 8.25% | [6] -2.75%

CC(NS(=O)(=O)c1ccccc1)C(N)=O (configuration not stated)
inactive: [1] 2.75% | [2] 2.1% | [3] 3.55% | [4] -11.2% | [5] 6.95% | [6] -2.4%

c1cc2c3c(c1)ccc1ccc4cccc(c4c13)O2
inactive: [1] -26.4% | [2] -2.4% | [3] -24.2% | [4] -0.7% | [5] -3.45% | [6] -47.9%

C/C=C/C(=O)OC/C=C(\C)CCC=C(C)C
inactive: [1] -26.4% | [2] -44.9% | [3] -6.7% | [4] -4.3% | [5] -39.7% | [6] -16.7%

NCC(O)CN
inactive: [1] -13.8% | [2] -0.75% | [3] -2.75% | [4] -8.2% | [5] -0.55% | [6] 1.45%

O=c1c(SCc2ccc(Cl)cc2Cl)c(SCc2ccc(Cl)cc2Cl)cnn1-c1ccccc1
inactive: [1] 16.8% | [2] -1.4% | [3] 7.3% | [4] 23.9% | [5] 1.05% | [6] 4.05%

CCOC(=O)/C(C)=C\C1C(C)=CC(=O)CC1(C)C (configuration not stated)
inactive: [1] -0.05% | [2] -16.1% | [3] -5.1% | [4] -29% | [5] 20.4% | [6] -7.15%

CC#CCC1CCC(OCC)=CC1=O (configuration not stated)
inactive: [1] 10.4% | [2] 9.25% | [3] 12.2% | [4] -20% | [5] 5.9% | [6] 17.1%

CC(=O)Nc1nnnn1C
inactive: [1] -3.05% | [2] -2.3% | [3] 0.45% | [4] -40.1% | [5] -1.9% | [6] -10.9%

[N-]=[N+]=NC[C@H]1OCO[C@H](CN=[N+]=[N-])[C@H]2OCCOCCOc3ccccc3OCCOCCO[C@@H]21
inactive: [1] -13.2% | [2] -9.65% | [3] -11.6% | [4] -15.6% | [5] -30.9% | [6] -18.1%

CCCCCC(=O)C(C)=O
inactive: [1] -22.8% | [2] -5.9% | [3] -0.9% | [4] -20.8% | [5] -20.8% | [6] -12.2%

CC(=O)C(CCC#N)(CCC#N)C(=O)Nc1ccccc1
inactive: [1] -9% | [2] 10.5% | [3] 3.35% | [4] -6% | [5] -2.05% | [6] -21.5%

COc1ccc(CN2CCCN(Cc3ccc(OC)cc3OC)C2c2cccc(OC)c2O)c(OC)c1
inactive: [1] 20.6% | [2] 16.6% | [3] 12.6% | [4] 16% | [5] -6.5% | [6] 6.5%

COc1ccc(OC)c(C(C)=O)c1
inactive: [1] -59% | [2] -66% | [3] -94% | [4] 1.75% | [5] -34.2% | [6] -29.4%

CC(=O)Cn1c(=O)oc2ccccc2c1=O
inactive: [1] 22.6% | [2] -9% | [3] -10.7% | [4] 49.5% | [5] 17.9% | [6] 10.1%

S=C(Oc1ccccc1)Oc1ccc2ccccc2c1
inactive: [1] 9.7% | [2] -6.8% | [3] -9.7% | [4] -6.55% | [5] 15.3% | [6] -11.6%

Cc1cccc(Cl)c1OCC(=O)Nc1ccccc1
inactive: [1] 20.9% | [2] 10.1% | [3] 20.8% | [4] 0.8% | [5] 58.6% | [6] -3.65%

CN(CC(O)CN1CCCc2ccccc21)C1CCCCC1 (configuration not stated)
inactive: [1] -5.8% | [2] 0.25% | [3] 17.9% | [4] -16% | [5] 46% | [6] 19.2%

Nc1c[nH]c(=S)s1
inactive: [1] 36.9% | [2] 18.8% | [3] 54.7% | [4] 0.9% | [5] 39.6% | [6] 51.2%

CCOC(=O)C(=[N+]=[N-])C(=O)c1ccc(OS(C)(=O)=O)c(OS(C)(=O)=O)c1
inactive: [1] 7.8% | [2] -1.05% | [3] 13% | [4] 22.3% | [5] -0.2% | [6] 11.9%

CC(=O)OCCC(OC(C)=O)c1ccccn1 (configuration not stated)
inactive: [1] -13.9% | [2] -13.1% | [3] -9.1% | [4] -2.95% | [5] 3.95% | [6] -18.6%

Cc1ccc(S(=O)(=O)N(C)c2cc(Cl)c(C(=O)O)cc2Cl)cc1
inactive: [1] -0.7% | [2] -14.9% | [3] 5.85% | [4] 4.05% | [5] -14.3% | [6] 15.1%

O=C(Nc1ccccc1)OCc1cnc2ccccc2c1
inactive: [1] 6.05% | [2] -22.6% | [3] 9.2% | [4] -9.4% | [5] 3.05% | [6] -2.8%

CC(C)=NOC(=O)Nc1ccccc1
inactive: [1] 44.4% | [2] -19.8% | [3] 14.9% | [4] -15.4% | [5] 1.7% | [6] 33.9%

N#CC1(C#N)C2(c3ccccc3)OC(c3ccccc3)(c3cc4ccccc4cc32)C1(C#N)C#N
inactive: [1] 1.75% | [2] 20.1% | [3] -4.1% | [4] 14.1% | [5] 8% | [6] 29.1%

CCOc1ncc(C(O)c2ccc(F)cc2)c(OCC)n1 (configuration not stated)
inactive: [1] 17.1% | [2] -3.95% | [3] 1.15% | [4] -52.4% | [5] 11.4% | [6] 0.3%

N#Cc1ccccc1OCCCCOc1ccccc1C#N
inactive: [1] 8.7% | [2] 14% | [3] 15.2% | [4] 14.2% | [5] 18.7% | [6] 16.1%

Cn1c(Cl)cn2c3nc4ccccc4nc3c(=O)c(C#N)c12
inactive: [1] 6.1% | [2] -29.2% | [3] -52.1% | [4] 1.3% | [5] -18.1% | [6] -4%

O=C1NC(CN2CCCCC2)C(=O)NC1CN1CCCCC1 (configuration not stated)
inactive: [1] -1.1% | [2] -13.4% | [3] 8.7% | [4] -8.7% | [5] -20.1% | [6] 0%

O=c1[nH]c2ccccc2c(O)c1-c1ccccc1
inactive: [1] 6.95% | [2] 0.8% | [3] -17% | [4] -8.6% | [5] -22.5% | [6] 0.65%

CC(C)NC(=O)OCc1cn2c(c1COC(=O)NC(C)C)CCC2
inactive: [1] 20.4% | [2] 12.8% | [3] 36% | [4] 22.4% | [5] 14.2% | [6] 35%
